Structures can show the parent of a compound that is named as a salt.

What all share (settings): incubation time: 27 h, anaerobic, 37 °C
In assay [1] the test system is Clostridium sporogenes DSM 1664. Kind of assay: growth (OD595) fold change vs plate DMSO controls (fold change (ratio)); higher = more growth. In a few lines:
(§1)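 Growth is the fold change relative to the median of plate DMSO controls. Readings came from anaerobic mGAM cultures in 96-well plates grown for 27 h at 37 °C and read at 595 nm. They were blank-subtracted, corrected for compound background with 20 µM compound solutions in water, and converted to OD with a calibration factor of 5. Values are means of 2 biological replicates, and fold changes above 1.5 were set to NA.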

Assay [2] has as its system Escherichia coli IAI1. The description is as above. An outline of the steps: as §1
The test system of assay [3] is Klebsiella aerogenes DSM 30053. Described as above. An outline of the steps:
as §1

The subject of assay [4] is Ruminococcus gnavus DSM 108212. The assay is described as above. An outline of the steps: as §1
The test system of assay [5] is Klebsiella aerogenes DSM 30053. Nature of the assay: fold change of Histamine concentration vs plate DMSO controls (fold change (ratio)); higher = more amine produced, active = hit call of the paper (significant change in both replicates, either direction). An outline of the steps: (§2)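 Amines were quantified by LC–triple-quadrupole MS in dynamic MRM mode against external calibration curves, with drift correction within each batch. The samples were whole anaerobic mGAM cultures of four gut bacterial strains, grown for 27 h at 37 °C in 80 µL wells and extracted with cold acetonitrile/methanol with 0.1% formic acid, then centrifuged. Values are reported as fold change over DMSO controls on the same plate. The mean of 2 biological replicates is given.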

The subject of assay [6] is Clostridium sporogenes DSM 1664. Kind of assay: fold change of Tryptamine concentration vs plate DMSO controls (fold change (ratio)); higher = more amine produced, active = hit call of the paper (significant change in both replicates, either direction). An outline of the steps: as §2
Assay [7] deals with Ruminococcus gnavus DSM 108212. Described as above. An outline of the steps:
as §2

In assay [8] the test system is Escherichia coli IAI1. Nature of the assay: fold change of Putrescine concentration vs plate DMSO controls (fold change (ratio)); higher = more amine produced, active = hit call of the paper (significant change in both replicates, either direction). In a few lines: as §2
The subject of assay [9] is Klebsiella aerogenes DSM 30053. The description is as above. In a few lines: as §2
In assay [10] the test system is Escherichia coli IAI1. Nature of the assay: fold change of Cadaverine concentration vs plate DMSO controls (fold change (ratio)); higher = more amine produced, active = hit call of the paper (significant change in both replicates, either direction). In a few lines:
as §2

Assay [11] relates to Klebsiella aerogenes DSM 30053. The description is as above. In a few lines: as §2
Assay [12] relates to Ruminococcus gnavus DSM 108212. Kind of assay: fold change of 2-Phenylethylamine concentration vs plate DMSO controls (fold change (ratio)); higher = more amine produced, active = hit call of the paper (significant change in both replicates, either direction). An outline of the steps:
as §2

As for `Cc1cc(NS(=O)(=O)c2ccc(N)cc2)nc(C)n1` [Sulfisomidine] (20 µM), the growth is 1.12 in assay [1], 1.07 with Escherichia coli IAI1 [2], 1.04 in [3] and 1.03 in assay [4]. In addition, the “fold change of Histamine concentration” value in [5] was 1.02 (inactive). In addition, the “fold change of Tryptamine concentration” value in assay [6] is 1.08 (inactive); in [7], 1.04 (inactive). Further, the “fold change of Putrescine concentration” value was 0.985 (inactive) in the assay on Escherichia coli IAI1 [8] and 0.987 (inactive) in assay [9]. The entries for the “fold change of Cadaverine concentration” value (with Escherichia coli IAI1 [10]; in assay [11]) were 0.993 (inactive) and 0.992 (inactive), respectively. Moreover, the “fold change of 2-Phenylethylamine concentration” value in [12] is 1.08 (inactive).

Turning to `Cc1cc2cc3c(C)cc(=O)oc3c(C)c2o1` [Trioxsalen] (20 µM), the growth in assay [1] is 1.03; with Escherichia coli IAI1 [2], 1.14; in [3] it was 0.991; in [4], 1.02. Moreover, the “fold change of Histamine concentration” value in assay [5] is 1.08 (inactive). The “fold change of Tryptamine concentration” value in assay [6] was 0.974 (inactive); in assay [7], 0.966 (inactive). Moreover, the “fold change of Putrescine concentration” value in the assay with Escherichia coli IAI1 [8] is 1.13 (inactive); in assay [9] it was 0.997 (inactive). The “fold change of Cadaverine concentration” value is 1.03 (inactive) in the assay with Escherichia coli IAI1 [10] and 0.985 (inactive) in [11]. Also, the “fold change of 2-Phenylethylamine concentration” value in assay [12] was 0.936 (inactive).

Turning to `COc1ccc(-c2noc(CC(=O)O)c2-c2ccc(OC)cc2)cc1` [Mofezolac] (20 µM), the growth is 0.876 in assay [1], 1.01 in the assay on Escherichia coli IAI1 [2], 1 in assay [3] and 1.21 in assay [4]. Also, in assay [5], the “fold change of Histamine concentration” value is 1.05 (inactive). Moreover, the “fold change of Tryptamine concentration” value in assay [6] was 0.988 (inactive); in assay [7], 0.979 (inactive). In addition, the “fold change of Putrescine concentration” value in the assay on Escherichia coli IAI1 [8] is 1.03 (inactive); in [9], 1 (inactive). Further, the “fold change of Cadaverine concentration” value with Escherichia coli IAI1 [10] was 0.987 (inactive); in assay [11], 0.993 (inactive). For the same compound, the “fold change of 2-Phenylethylamine concentration” value in [12] is 0.96 (inactive).

In the case of `COc1ccc(/C=C/C(=O)Nc2ccccc2C(=O)O)cc1OC` [Tranilast] (20 µM), the growth in assay [1] came to 1.04; with Escherichia coli IAI1 [2], 1.07; in assay [3], 1.19; in assay [4], 1.08. For the same compound, the “fold change of Histamine concentration” value in [5] was 0.89 (inactive). For the same compound, the “fold change of Tryptamine concentration” value in assay [6] was 0.993 (inactive); in [7], 1.01 (inactive). Besides, the “fold change of Putrescine concentration” value in the assay on Escherichia coli IAI1 [8] is 0.977 (inactive); in [9], 0.994 (inactive). For the same compound, the results for the “fold change of Cadaverine concentration” value (with Escherichia coli IAI1 [10]; in assay [11]) were 0.995 (inactive) and 1.02 (inactive), respectively. Also, the “fold change of 2-Phenylethylamine concentration” value in [12] was 0.981 (inactive).

`COc1c(O)cc2c(c1O)[C@@H]1O[C@H](CO)[C@@H](O)[C@H](O)[C@H]1OC2=O` [Bergenin] (20 µM): the growth in assay [1] is 0.966; in the assay with Escherichia coli IAI1 [2], 1.05; in [3], 1.11; in [4] it was 1.05. Besides, in [5], the “fold change of Histamine concentration” value was 0.891 (inactive). In addition, the “fold change of Tryptamine concentration” value in [6] was 1.01 (inactive); in assay [7], 1.06 (inactive). In addition, the entries for the “fold change of Putrescine concentration” value (with Escherichia coli IAI1 [8]; in assay [9]) were 0.97 (inactive) and 0.997 (inactive), respectively. Also, the “fold change of Cadaverine concentration” value in the assay on Escherichia coli IAI1 [10] was 0.93 (inactive); in assay [11], 1.03 (inactive). Moreover, the “fold change of 2-Phenylethylamine concentration” value in [12] is 1.05 (inactive).

In the case of `CCCC(=O)N1CCCN(c2nc(N)c3cc(OC)c(OC)cc3n2)CC1` [Bunazosin hydrochloride] (20 µM), the growth in assay [1] was found to be 1.05; in the assay on Escherichia coli IAI1 [2] it was 1.05; in assay [3], 1; in assay [4], 1.06. In addition, in assay [5], the “fold change of Histamine concentration” value is 1.04 (inactive). Also, the “fold change of Tryptamine concentration” value is 1.02 (inactive) in assay [6] and 1 (inactive) in [7]. Further, the “fold change of Putrescine concentration” value in the assay with Escherichia coli IAI1 [8] was 0.989 (inactive); in assay [9], 0.996 (inactive). For the same compound, the “fold change of Cadaverine concentration” value is 0.996 (inactive) in the assay with Escherichia coli IAI1 [10] and 0.984 (inactive) in assay [11]. The “fold change of 2-Phenylethylamine concentration” value in assay [12] was 1.03 (inactive).

For `CC(=O)O[C@H]1C[C@@]2(C)[C@@H](C[C@@H](O)[C@H]3[C@@]4(C)CC[C@@H](O)[C@@H](C)[C@@H]4CC[C@@]32C)/C1=C(\CCC=C(C)C)C(=O)O` [Fusidic acid sodium salt] (20 µM), the growth in assay [1] was 0.00767; with Escherichia coli IAI1 [2], 1.02; in assay [3] it was 1.09; in assay [4], 0.122. In addition, the “fold change of Histamine concentration” value in [5] is 0.846 (inactive). The “fold change of Tryptamine concentration” value in assay [6] was 0.0208 (active); in assay [7], 0.102 (active). Further, the results for the “fold change of Putrescine concentration” value (with Escherichia coli IAI1 [8]; in assay [9]) were 0.913 (inactive) and 0.963 (inactive), respectively. In addition, the “fold change of Cadaverine concentration” value in the assay on Escherichia coli IAI1 [10] is 1 (inactive); in assay [11] it was 1.02 (inactive). Besides, in assay [12], the “fold change of 2-Phenylethylamine concentration” value is 0.106 (active).

Consider `CC#CCn1c(N2CCC[C@@H](N)C2)nc2c1c(=O)n(Cc1nc(C)c3ccccc3n1)c(=O)n2C` [Linagliptin] (20 µM), for which the growth worked out at 1.01 in assay [1], 1.03 with Escherichia coli IAI1 [2], 0.993 in assay [3] and 0.856 in [4]. The “fold change of Histamine concentration” value in [5] is 1.08 (inactive). Further, the entries for the “fold change of Tryptamine concentration” value in assay [6] and in assay [7] were 1.07 (inactive) and 1.02 (inactive), respectively. The “fold change of Putrescine concentration” value in the assay on Escherichia coli IAI1 [8] is 1.01 (inactive); in assay [9], 1.02 (inactive). The “fold change of Cadaverine concentration” value with Escherichia coli IAI1 [10] was 0.983 (inactive); in assay [11], 0.996 (inactive). In addition, in assay [12], the “fold change of 2-Phenylethylamine concentration” value is 0.997 (inactive).

With `C[C@@H](c1ncncc1F)[C@](O)(Cn1cncn1)c1ccc(F)cc1F` [Voriconazole] (20 µM), the growth in assay [1] amounted to 0.883; in the assay with Escherichia coli IAI1 [2], 0.997; in assay [3], 1.02; in assay [4], 0.932. Moreover, the “fold change of Histamine concentration” value in assay [5] was 0.988 (inactive). Also, the “fold change of Tryptamine concentration” value in assay [6] is 1.07 (inactive); in assay [7], 1.01 (inactive). Also, the “fold change of Putrescine concentration” value in the assay with Escherichia coli IAI1 [8] is 1.02 (inactive); in assay [9] it was 0.999 (inactive). In addition, the “fold change of Cadaverine concentration” value in the assay on Escherichia coli IAI1 [10] is 0.988 (inactive); in [11], 1 (inactive). Moreover, the “fold change of 2-Phenylethylamine concentration” value in assay [12] was 0.991 (inactive).

On to `CC(C)c1nc(N(C)S(C)(=O)=O)nc(-c2ccc(F)cc2)c1/C=C/[C@@H](O)C[C@@H](O)CC(=O)O` [Rosuvastatin] (20 µM), for which the growth in assay [1] is 0.904; in the assay on Escherichia coli IAI1 [2], 1.22; in assay [3], 1.02; in assay [4], 1.01. Also, the “fold change of Histamine concentration” value in [5] is 0.953 (inactive). Further, the “fold change of Tryptamine concentration” value in assay [6] was 1.03 (inactive); in assay [7], 0.989 (inactive). Further, the figures for the “fold change of Putrescine concentration” value (in the assay with Escherichia coli IAI1 [8]; in assay [9]) were 1.06 (inactive) and 1 (inactive), respectively. The “fold change of Cadaverine concentration” value in the assay with Escherichia coli IAI1 [10] is 0.951 (inactive); in assay [11], 0.989 (inactive). Besides, the “fold change of 2-Phenylethylamine concentration” value in assay [12] was 1 (inactive).

Turning to `Cc1cc(C(C)(C)C)c(O)c(C)c1CC1=NCCN1` [Oxymetazoline hydrochloride] (20 µM), the growth was determined as 0.934 in assay [1], 1.02 in the assay on Escherichia coli IAI1 [2], 0.987 in [3] and 0.978 in assay [4]. Besides, the “fold change of Histamine concentration” value in assay [5] was 0.947 (inactive). Besides, the “fold change of Tryptamine concentration” value in assay [6] was 1.03 (inactive); in assay [7], 1.01 (inactive). Besides, the “fold change of Putrescine concentration” value is 0.983 (inactive) in the assay on Escherichia coli IAI1 [8] and 0.958 (inactive) in assay [9]. In addition, the “fold change of Cadaverine concentration” value with Escherichia coli IAI1 [10] was 0.968 (inactive); in assay [11], 1.01 (inactive). For the same compound, the “fold change of 2-Phenylethylamine concentration” value in assay [12] is 0.996 (inactive).

For `CNCc1cc(-c2ccccc2F)n(S(=O)(=O)c2cccnc2)c1` [Vonoprazan] (20 µM), the growth was 1.08 in [1], 0.967 in the assay with Escherichia coli IAI1 [2], 0.975 in assay [3] and 1.04 in assay [4]. In addition, in [5], the “fold change of Histamine concentration” value was 1.04 (inactive). The “fold change of Tryptamine concentration” value in [6] is 1 (inactive); in assay [7], 1.02 (inactive). The entries for the “fold change of Putrescine concentration” value (in the assay with Escherichia coli IAI1 [8]; in assay [9]) were 0.503 (inactive) and 1 (inactive), respectively. For the same compound, the “fold change of Cadaverine concentration” value in the assay with Escherichia coli IAI1 [10] was 0.483 (inactive); in assay [11] it was 0.982 (inactive). Besides, in [12], the “fold change of 2-Phenylethylamine concentration” value is 0.999 (inactive).

These data come from the supplement of paper PMC12494721.
